Measured values as given in PubChem BioAssay (EPA / NIEHS).
Active and inactive are the calls of the source. How the source made its calls: active means hit-call score of the fitted dose curve at least 0.9, where 1 is the maximum; inactive means score below 0.9.

Assay: CCTE_Padilla_ZF_Score.Craniofacial: CCTE's 144 Hour Post-fertilization zebrafish Assay Score for Craniofacial Malformation, Padilla Lab (AID 2284405)
Method: CCTE_Padilla_ZF_Phenotype_Score is a whole embryo, multiplexed assay using zebrafish ova exposed for 144 hours post fertilization on a 96-well plate.CCTE_Padilla_ZF_Score.Craniofacial is one of one assay component(s) measured or calculated from the CCTE_Padilla_ZF_Phenotype_Score assay. It is designed to make measurements of zebrafish development as detected with brightfield microscopy of developing zebrafish embryos.Data from the assay component CCTE_Padilla_ZF_Score.Craniofacial was analyzed into 1 assay endpoints. This assay endpoint, CCTE_Padilla_ZF_Score.Craniofacial, was analyzed in the positive analysis fitting direction relative to DMSO as the negative control and baseline of activity. Using a type of viability reporter, gain-of-signal activity can be used to understand changes in developmentals as they relate to the whole embryo. To generalize the intended target to other relatable targets, this assay endpoint is annotated to the zebrafish development intended target family, where the subfamily is craniofacial morphogenesis.
Zebrafish husbandry: Wild type adult zebrafish (Danio rerio; undefined outbred stock obtained from Aquatic Research Organisms, Hampton, NH, 03842) were housed in an AAALAC-approved animal facility at 28C with a 14:10 h light: dark cycle (lights on at 08:30 h). Adult fish (2-3 females per male; density = 15-20 adults per tank) were kept in one of several 9-liter (L) flow-through colony tanks (Aquaneering Inc., San Diego, CA). All adults in a colony tank were placed in a 2 L (static) breeding tank (Aquatic Habitats, Apopka, FL) one hour prior to light onset. Typically, adults from two to three colony tanks were mated on the same day. Two hours after light onset the adults were returned to the colony tank. All embryos were gathered from each breeder tank, pooled, and placed in a 28C water bath for 2 h, followed by two washes with 0.06% bleach (v/v) in 10% Hanks' Balanced Salt Solution (13.7 mM NaCl 0.54 mM KCl, 25 uM Na2HPO4, 130 uM CaCl2 100 um MgSO4 and 420 um NaHCO3,), hereafter referred to as Hanks' solution, for 5 min in order to remove any residual bacteria or fungi. Immediately following washing, the embryos were examined, and healthy embryos were separated from dead or unfertilized eggs and moved into fresh Hanks'. Chemical exposures: Zebrafish embryos were exposed in 96-well plates. Between 6- and 8-hours post fertilization (hpf), healthy embryos (with chorions) were transferred, one embryo per well, into 96 well (0.5 mL) microtiter plates (Cell Culture-Treated, Flat-Bottom Microplate 96 well [Corning Costar, Kennebunk, ME; Cat 09-761-145]) filled with 200 uL of Hanks' solution. A random number generator was used to assign the order in which the rows of embryos were plated in 96 well plates each week. After plating, the embryos were dosed with 0.8 uL of the chemical dosing solution then immediately sealed with AlumaSeal II (Excel Scientific Inc, Victorville, CA) to prevent volatilization of the chemicals, and then placed in a leakproof secondary container. These containers were placed in an incubator maintained on a 14:10 h light: dark cycle at 26C for rearing. On 5 dpf, live larvae were gently moved out of the plate with test chemicals and into a new 96 well mesh plate (Millipore Corp., Bedford, MA) with just the Hanks' solution. Once within the mesh well plate, the animals were rinsed with 400 uL of fresh Hanks' three times, and then the plates were covered with a non-adhesive material (Microseal A, BioRad, Hercules, CA), plate lid added, and then plate sides wrapped in Parafilm (PM992, Bermis Company, Neenah, WI), and returned to the incubator. […]

Row | SMILES | outcome | AC50
1 | O=C(O)C(F)(OC(F)(F)C(F)(OC(F)(F)C(F)(F)C(F)(F)F)C(F)(F)F)C(F)(F)F (stereo not given) | inactive | –
2 | FC(F)(F)C(F)(F)C(F)(F)C(F)(F)C(F)(F)C(F)(F)C(F)(F)C(F)(F)F | inactive | –
3 | FC(F)(F)C(F)(F)C(F)(F)C(F)(F)C(F)(F)CCI | inactive | –
4 | C=CC(=O)OCC(F)(F)C(F)(F)C(F)(F)C(F)(F)C(F)(F)C(F)(F)C(F)(F)F | inactive | –
5 | OCC(F)(F)C(F)(F)C(F)(F)C(F)(F)C(F)(F)C(F)(F)F | inactive | –
6 | O=C(O)C(F)(F)C(F)(F)F | inactive | –
7 | C=CC(=O)OCC(F)(F)C(F)(F)C(F)(F)C(F)(F)COC(=O)C=C | inactive | –
8 | C=C(C)C(=O)OCC(F)(F)C(F)(F)C(F)(F)C(F)(F)C(F)(F)C(F)(F)C(F)(F)F | inactive | –
9 | O=S(=O)(O)C(F)(F)C(F)(F)C(F)(F)C(F)(F)C(F)(F)C(F)(F)C(F)(F)F | – | 65.3 µM (active)
10 | FC(F)(F)C(F)(F)C(F)(F)N(C(F)(F)C(F)(F)C(F)(F)F)C(F)(F)C(F)(F)C(F)(F)F | inactive | –
11 | FC(F)(F)C(F)(F)C(F)(F)C(F)(F)C(F)(F)C(F)(F)C(F)(F)I | inactive | –
12 | NC(=O)C(F)(F)C(F)(F)C(F)(F)C(F)(F)F | inactive | –
13 | FC(F)(F)C(F)(F)C(F)(F)C(F)(F)C(F)(F)C(F)(F)CC1CO1 (stereo not given) | inactive | –
14 | O=C(O)C=C(C(F)(F)F)C(F)(F)F | inactive | –
15 | OCC(F)(F)C(F)(F)C(F)(F)C(F)(F)C(F)(F)C(F)F | inactive | –
16 | O=S(=O)(OCC(F)F)C(F)(F)F | inactive | –
17 | CCO[Si](CCC(F)(F)C(F)(F)C(F)(F)C(F)(F)C(F)(F)C(F)(F)F)(OCC)OCC | inactive | –
18 | Cc1ccc(S(=O)(=O)OCC(F)(F)C(F)(F)C(F)(F)C(F)(F)C(F)(F)C(F)F)cc1 | inactive | –
19 | OCC(F)(F)C(F)(F)C(F)(F)C(F)F | inactive | –
20 | FC(F)(F)C(F)(F)C(F)(F)C(F)(F)CCI | inactive | –

Row | SMILES | outcome | AC50
21 | C=C(C)C(=O)OCC(F)(F)C(F)(F)C(F)(F)F | inactive | –
22 | FC(F)(F)C(F)(F)C(F)(F)C(F)(F)C(F)(F)C(F)(F)C(F)(F)C(F)(F)CCS | inactive | –
23 | FC(F)(Br)C(F)(F)C(F)(F)C(F)(F)C(F)(F)C(F)(F)Br | inactive | –
24 | C=C(C)C(=O)OCCC(F)(F)C(F)(F)C(F)(F)C(F)(F)C(F)(C(F)(F)F)C(F)(F)F | inactive | –
25 | N=C(N)C(F)(F)C(F)(F)C(F)(F)C(F)(F)C(F)(F)C(F)(F)C(F)(F)F | inactive | –
26 | FC(F)(F)C(F)(F)C(F)(F)CI | inactive | –
27 | FC(F)(F)C(F)(F)C(F)(F)C(F)(F)C(F)(F)C(F)(F)CCS | inactive | –
28 | OCCCC(F)(F)C(F)(F)C(F)(F)C(F)(F)C(F)(F)C(F)(F)C(F)(F)F | inactive | –
29 | C=CC(F)(F)C(F)(F)C(F)(F)C(F)(F)C(F)(F)C(F)(F)C(F)(F)C(F)(F)F | inactive | –
30 | O=C(O)C(F)(F)C(F)(F)C(F)(F)C(F)(F)C(F)(F)C(F)(F)C(F)(F)C(F)(F)C(F)(F)C(F)(F)C(F)(F)C(F)(F)F | inactive | –
31 | OCC(F)(F)C(F)(F)C(F)(F)F | inactive | –
32 | O=C(O)C(F)(OC(F)(F)C(F)(OC(F)(F)C(F)(OC(F)(F)C(F)(F)C(F)(F)F)C(F)(F)F)C(F)(F)F)C(F)(F)F (stereo not given) | inactive | –
33 | O=C(O)C(F)(F)C(F)(F)C(F)(F)C(F)(F)F | inactive | –
34 | O=C(O)C(F)(F)C(F)(F)C(F)(F)C(F)(F)C(F)(F)C(F)(F)C(F)(F)C(F)(F)C(F)(F)C(F)F | inactive | –
35 | O=C(CC(=O)C(F)(F)C(F)(F)F)C(F)(F)F | inactive | –
36 | O=C(O)C(F)(F)C(F)(F)OC(F)(F)F | inactive | –
37 | O=C(O)C(F)(F)C(F)(F)C(F)F | inactive | –
38 | FC(F)(F)C(F)(F)CNCC(F)(F)C(F)(F)F | inactive | –
39 | O=C(Cl)C(F)(F)C(F)(F)C(F)(F)C(F)(F)C(F)(F)C(F)(F)C(F)(F)C(F)(F)F | inactive | –
40 | O=P(O)(O)OCCC(F)(F)C(F)(F)C(F)(F)C(F)(F)C(F)(F)C(F)(F)F | inactive | –
